# Data taken from the supplement of paper PMC7411640.
# Where a name gives a salt, the structure may show the parent alone.
# Tested on: MDA-MB-468
# Assay: phospho-S6 immunofluorescence (DAPI-normalised), per-plate z-score; higher = higher phospho-S6 signal (less pathway suppression)
# Details: 24 h
# Protocol: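 GPCR-targeted compound library (MedChemExpress HY-L006) tested on MDA-MB-468 PTEN-null TNBC cells in 384-well plates at 0.1, 1 or 10 uM, combined with vehicle, GDC0941 450 nM or lapatinib 1 uM, for 24 h. Phospho-S6 (S240/244) immunofluorescence normalised to DAPI and expressed as a per-plate z-score; values are the mean of biological triplicates.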
smiles,measurement,setting,value
CCC(=O)OCC(=O)[C@@]1(OC(=O)CC)[C@@H](C)C[C@H]2[C@@H]3CCC4=CC(=O)C=C[C@]4(C)[C@@]3(F)[C@@H](O)C[C@@]21C [Betamethasone dipropionate] (compound 10 µM),phospho-S6 immunofluorescence (z-score),co-treatment: GDC0941 450 nM,-0.51
same,phospho-S6 immunofluorescence (z-score),co-treatment: lapatinib 1 uM,-0.45
same,phospho-S6 immunofluorescence (z-score),co-treatment: vehicle,0.82
Cc1cc(C(C)(C)C)cc(C)c1CC1=NCCN1 [Xylometazoline (hydrochloride)] (compound 10 µM),phospho-S6 immunofluorescence (z-score),co-treatment: GDC0941 450 nM,0.43
same,phospho-S6 immunofluorescence (z-score),co-treatment: lapatinib 1 uM,-0.12
same,phospho-S6 immunofluorescence (z-score),co-treatment: vehicle,-0.38
Cc1cc(NC(=O)Nc2ccc(N(C)C)cc2)c2cc(F)cc(F)c2n1 (compound 10 µM),phospho-S6 immunofluorescence (z-score),co-treatment: GDC0941 450 nM,-2.07
same,phospho-S6 immunofluorescence (z-score),co-treatment: lapatinib 1 uM,-0.1
same,phospho-S6 immunofluorescence (z-score),co-treatment: vehicle,-2.06
CC(C)C[C@H](NC(=O)[C@@H](COC(C)(C)C)NC(=O)[C@H](Cc1ccc(O)cc1)NC(=O)[C@H](CO)NC(=O)[C@H](Cc1c[nH]c2ccccc12)NC(=O)[C@H](Cc1cnc[nH]1)NC(=O)[C@@H]1CCC(=O)N1)C(=O)N[C@@H](CCCNC(=N)N)C(=O)N1CCC[C@H]1C(=O)NNC(N)=O [Goserelin (acetate)] (compound 10 µM),phospho-S6 immunofluorescence (z-score),co-treatment: GDC0941 450 nM,-1.26
same,phospho-S6 immunofluorescence (z-score),co-treatment: lapatinib 1 uM,0.37
same,phospho-S6 immunofluorescence (z-score),co-treatment: vehicle,0.21
Cn1c(=O)c2c(ncn2CC(=O)O)n(C)c1=O [Acefylline] (compound 10 µM),phospho-S6 immunofluorescence (z-score),co-treatment: GDC0941 450 nM,0.4
same,phospho-S6 immunofluorescence (z-score),co-treatment: lapatinib 1 uM,0.37
same,phospho-S6 immunofluorescence (z-score),co-treatment: vehicle,-0.98
CN1CCN(CCc2ccc(Cl)c(Cl)c2)CC1 [BD1063 (dhydrochloride)] (compound 10 µM),phospho-S6 immunofluorescence (z-score),co-treatment: GDC0941 450 nM,0.51
same,phospho-S6 immunofluorescence (z-score),co-treatment: lapatinib 1 uM,-1.56
same,phospho-S6 immunofluorescence (z-score),co-treatment: vehicle,-0.49
NCCc1ccc(O)c(O)c1 [Dopamine (hydrochloride)] (compound 10 µM),phospho-S6 immunofluorescence (z-score),co-treatment: GDC0941 450 nM,0.84
same,phospho-S6 immunofluorescence (z-score),co-treatment: lapatinib 1 uM,0.53
same,phospho-S6 immunofluorescence (z-score),co-treatment: vehicle,0.15
Nc1ncnc2c1ncn2C1CCCO1 (centres undefined) (compound 10 µM),phospho-S6 immunofluorescence (z-score),co-treatment: GDC0941 450 nM,0.45
same,phospho-S6 immunofluorescence (z-score),co-treatment: lapatinib 1 uM,-0.67
same,phospho-S6 immunofluorescence (z-score),co-treatment: vehicle,-0.21
COc1ccccc1N1CCN(CCN(C(=O)C2CCCCC2)c2ccccn2)CC1 (compound 10 µM),phospho-S6 immunofluorescence (z-score),co-treatment: GDC0941 450 nM,-0.49
same,phospho-S6 immunofluorescence (z-score),co-treatment: lapatinib 1 uM,0.26
same,phospho-S6 immunofluorescence (z-score),co-treatment: vehicle,-0.79
CC(CN1c2ccccc2Sc2ccccc21)N(C)C (centres undefined) [Promethazine (hydrochloride)] (compound 10 µM),phospho-S6 immunofluorescence (z-score),co-treatment: GDC0941 450 nM,-1.86
same,phospho-S6 immunofluorescence (z-score),co-treatment: lapatinib 1 uM,-2.76
same,phospho-S6 immunofluorescence (z-score),co-treatment: vehicle,-0.84
O=C(c1ccc(F)cc1)C1CCN(CCn2c(=O)[nH]c3ccccc3c2=O)CC1 [Ketanserin] (compound 10 µM),phospho-S6 immunofluorescence (z-score),co-treatment: GDC0941 450 nM,-0.64
same,phospho-S6 immunofluorescence (z-score),co-treatment: lapatinib 1 uM,-0.02
same,phospho-S6 immunofluorescence (z-score),co-treatment: vehicle,-0.85
COc1cc2c(cc1OC)CC(=O)N(CCCN(C)C[C@H]1Cc3cc(OC)c(OC)cc31)CC2 [Ivabradine (hydrochloride)] (compound 10 µM),phospho-S6 immunofluorescence (z-score),co-treatment: GDC0941 450 nM,-0.44
same,phospho-S6 immunofluorescence (z-score),co-treatment: lapatinib 1 uM,-0.13
same,phospho-S6 immunofluorescence (z-score),co-treatment: vehicle,-0.38
CCN(CC)CCOC(=O)[C@@H](Cc1cccc2ccccc12)C[C@@H]1CCCO1 [Naftidrofuryl (oxalate)] (compound 10 µM),phospho-S6 immunofluorescence (z-score),co-treatment: GDC0941 450 nM,-1.27
same,phospho-S6 immunofluorescence (z-score),co-treatment: lapatinib 1 uM,-0.87
same,phospho-S6 immunofluorescence (z-score),co-treatment: vehicle,-1.37
